# An excerpt weighted towards active compounds, which were near 1.5% of everything screened.
# Bcl-xL primary: inhibitors of human Bcl-xL. Q07817. inhibition, % at 10.9 µM. GST-Bcl-xL / FITC-Bim BH3 peptide fluorescence polarization. hit rate 0.7% among 320,000. AID 2129;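 active means inhibition above the mean of all tested compounds plus 3 SD, cutoff set per campaign, cut at about 30% in these data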;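 further: 0% = DMSO wells and 100% = unlabeled Bim-BH3 peptide competitor; inhibitors lower millipolarization by displacing the labeled peptide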
# MEX-5 binding: C. elegans MEX-5 TCR-2 RNA binding activity; Q9XUB2; MEX-5/FITC-TCR2 RNA binding, fluorescence polarization; stronger effect = lower value; activity score (negative = inhibition of binding), % at 10 µM; hit rate 0.38% among 300,000; AID 1832;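 active means inhibition past about -25% in most replicates, and total fluorescence under double the plate's negative control median, limit read from the data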;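 further: 0% = DMSO and -100% = 5 µM competing unlabeled TCR2 RNA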
# GLD-1 TGE inh: GLD-1-TGE RNA interaction inhibition (C. elegans). purified GLD-1 + fluorescein TGE RNA, fluorescence polarization. inhibition, % at 5.96 µM. hit rate 0.44% among 320,000;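 active means percent inhibition above a per-plate cutoff, the plate mean of test compounds plus 3 SD, cut at about 30% in these data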;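 further: 0% = DMSO wells with GLD-1 and probe and 100% = wells lacking GLD-1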
# eLon inh: inhibitors of E. coli Lon protease; P0A9M0; purified E. coli Lon protease, fluorescence polarization; inhibition, % at 7.94 µM; hit rate 0.42% among 360,000; AID 602123; in the data active means inhibition above about 13%, passing the limit was not always enough;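 further: 0% = enzyme with probe and DMSO and 100% = no enzyme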
# EBV gp42 inh: EBV gp42 inhibition; Fluorescence polarization binding assay, mP read-out; inhibition, % (tested at 21.74 µM); hit rate 0.42% among 220,000; in the data active means inhibition above about 50%
# Target sequence (Q1HVG2 whole entry, looked up): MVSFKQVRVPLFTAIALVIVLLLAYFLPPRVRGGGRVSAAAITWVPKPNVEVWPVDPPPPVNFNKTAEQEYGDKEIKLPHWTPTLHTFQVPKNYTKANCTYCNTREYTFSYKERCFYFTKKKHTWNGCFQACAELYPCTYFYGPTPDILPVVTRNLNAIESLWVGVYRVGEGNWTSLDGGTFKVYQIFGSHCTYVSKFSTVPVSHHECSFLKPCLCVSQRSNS
# MCL1 BIM primary: MCL1-BIM-BH3 interaction inhibition (human). Q07820. inhibition, % at 10.9 µM. hit rate 0.68% among 320,000. GST-MCL1 / FITC-Bim-BH3 fluorescence polarization;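 active means inhibition above the mean inhibition of all tested compounds plus 3 SD, set per campaign, cut at about 40% in these data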;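 further: 0% = DMSO wells and 100% = unlabeled Bim-BH3 peptide control; higher means more loss of mP so more displacement of Bim peptide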
# Target sequence (Q07820 whole entry, looked up): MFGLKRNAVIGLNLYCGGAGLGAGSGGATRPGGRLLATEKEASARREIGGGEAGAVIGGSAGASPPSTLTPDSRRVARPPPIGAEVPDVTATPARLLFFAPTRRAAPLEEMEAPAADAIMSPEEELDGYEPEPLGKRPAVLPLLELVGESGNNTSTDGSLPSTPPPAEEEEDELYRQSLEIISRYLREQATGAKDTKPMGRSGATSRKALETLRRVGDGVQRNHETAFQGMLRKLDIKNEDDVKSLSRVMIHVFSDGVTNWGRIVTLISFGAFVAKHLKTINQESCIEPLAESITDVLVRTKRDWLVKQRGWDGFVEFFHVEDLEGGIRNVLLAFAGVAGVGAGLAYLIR
# An asterisk follows results filed as active; ? = inconclusive; nt = no result given.
SMILES,Bcl-xL primary,MEX-5 binding,GLD-1 TGE inh,eLon inh,EBV gp42 inh,MCL1 BIM primary
Cc1cc(NC(=O)COC(=O)CCS(=O)(=O)c2ccc(Cl)cc2)no1,8,0,9,11,nt,7
Cc1cc(NC(=O)CSc2nc3c(c(=O)n2CCc2ccccc2)SC(C)C3)no1 (configuration not stated),31*,0,-5,0,3,0
O=C(O)CCc1ccc(S(=O)(=O)Nc2ccccc2N2CCCCC2)cc1,nt,nt,6,-12,nt,nt
O=C(CN1C(=O)c2ccccc2S1(=O)=O)Nc1ncc(Cl)cc1Cl,nt,nt,57*,10,nt,nt
Cc1nn(CC(=O)N2CCN(c3ccc(Cl)cc3)CC2)c(=O)c2cccn12,-1,1,-1,0,nt,-2
O=C(c1ccco1)[C@@H]1[C@@H]2C(=O)N(c3ccc(F)cc3)C(=O)[C@@H]2C2c3ccccc3C=CN21 (some centres not stated),78*,-13,69*,nt,54*,82*
O=Cc1c(N2CCN(c3ccccc3)CC2)nc2ccccn2c1=O,8,-3,-2,-1,1,-2
O=C1C2C3C=CC(C3=C(c3ccccc3)c3ccccc3)C2C(=O)N1CCO (configuration not stated),4,-1,-5,3,-6,5
O=C(CCSc1nc2ccccc2s1)N/N=C/c1c(O)ccc2ccccc12,1,-46*,-3,-8,-119,2
O=C1C2C3C=CC(C3=C(c3ccccc3)c3ccccc3)C2C(=O)N1Cc1ccccc1 (configuration not stated),6,0,6,7,63*,4
CC(=O)C[C@@H](O)CC(=O)[C@@H]1OC(=O)CCCCCc2ccccc21,nt,nt,8,-9,nt,nt
COc1ccc(C(C#N)=Cc2ccccc2OC)cc1,nt,nt,nt,10,nt,nt
COc1ccccc1C(=O)Nc1cccc2c1CCCC2,-1,0,4,-5,nt,3
CC1(C)Cc2c(cnn2-c2cccc(F)c2)C(NC(=O)CSc2ccccn2)C1 (configuration not stated),6,-44*,-1,-3,nt,5
O=C(Nc1nccs1)c1ccc(-c2ccc([N+](=O)[O-])cc2)o1,-8,-43*,1,5,-37,-22
CCc1c(C)nc(SCC(=O)c2cccs2)c(C#N)c1C,-1,-34*,-24,-44,-20,-7
O=C(c1ccco1)[C@@H]1[C@@H]2C(=O)N(c3ccc(F)cc3)C(=O)[C@@H]2[C@H]2C=Cc3ccccc3N21,33*,nt,20,-28,23,9
O=C(O)C1OC(Oc2cc3oc(-c4ccccc4)cc(=O)c3c(O)c2O)C(O)C(O)C1O (configuration not stated),10,-60*,12,9,-14,13
NC(=O)C1(N2CCCCC2)CCN(Cc2nc(-c3cccs3)no2)CC1,1,-35*,1,1,8,-12
O=C1CS/C(=N/N=C/c2cccs2)N1,-13,-32*,-2,1,-34,-19
CCCn1c(N)c(NCCN2CCOCC2)c(=O)[nH]c1=O,33*,-31*,28,9,25,25
CCn1c(SCc2nc3sc(C(=O)O)c(C)c3c(=O)[nH]2)nc2ccccc21,24,-43*,0,-42,19,28
Cc1nn(C)c2c(=O)c(=O)c2n(C)[nH]1,1,1,0,5,-11,-1
CC(=O)NCCNc1ccc([N+](=O)[O-])cc1C#N,2,-41*,3,-1,4,-1
CCOC(=O)C1=C(C)N=c2s/c(=C\c3cccn3C)c(=O)n2C1c1cccc(OC)c1OC (configuration not stated),-12,-40*,-20,-42,47,-17
SMILES,Bcl-xL primary,MEX-5 binding,GLD-1 TGE inh,eLon inh,EBV gp42 inh,MCL1 BIM primary
CCC1CCCCN1Cc1c(O)ccc2c(=O)c(-c3ccccc3)coc12 (configuration not stated),1,3,-46,-3,nt,-3
CC(=O)c1cc2c(O)c(O)ccc2o1,34*,0,10,10,-18,24
CCOC(=O)C(=CNNc1ccccc1)C(=O)OCC,11,1,-2,-2,-3,3
CC(NC(=O)Nc1ccc([N+](=O)[O-])cc1)C(c1cccs1)N1CCCC1 (configuration not stated),52*,-2,4,13,-13,2
CCOC(=O)CNc1c(-c2ccc(F)cc2)nc2cnccn12,33*,-12,15,-4,nt,24
CN(C)C=Nc1nc2ccccc2nc1N1CCCC1,43*,3,17,15,0,41*
OCCCNc1ncnc2sc3c(c12)CCN(Cc1ccccc1)C3,23,-28*,-21,-44,nt,16
Cc1nnc(NC(=O)CSc2cn(CCNC(=O)c3ccccc3)c3ccccc23)s1,0,-1,-5,-6,54*,-3
CCCn1c(O)c(N=NC(=O)CNC(=O)c2cccnc2)c2ccccc21,0,1,-2,8,nt,-3
CC(C)c1onc(C(=O)Nc2ccc3c(c2)OCO3)c1[N+](=O)[O-],-2,7,7,-2,nt,-4
CC(C)C(NC(=O)/C(=C\c1ccco1)NC(=O)c1ccco1)C(=O)O (configuration not stated),13,-2,13,-2,nt,8
CCc1nn(C)c2c(=O)c(=O)c2n(C)[nH]1,33*,-18,24,8,23,38
Oc1ccc(-c2cn3ccccc3n2)cc1O,21,-28*,10,3,nt,30
CCCCC1=CC2=CC(=O)C(C)(OC(=O)c3cnc4ccccc4n3)C(=O)C2=CO1 (configuration not stated),64*,?,97*,nt,23,96*
CCOC(=O)[C@]12CCC=C1N(Cc1ccccc1)C(=O)[C@H](CC(=O)NCc1ccccc1)C2,nt,nt,nt,5,nt,nt
CCCCCCN(C(=O)CCl)c1ccccc1,2,0,-3,-4,-7,7
O=C(/C=C/c1ccc(Cl)c([N+](=O)[O-])c1)Nc1ccc(NC(=O)c2ccco2)cc1,nt,-1,nt,-2,4,nt
COc1ccc(-c2cc3c(=O)n(CC(=O)Nc4ccc(C(C)=O)cc4)ncn3n2)cc1,73*,-3,7,7,nt,-4
CCC1=NN2C(=N)/C(=C\c3ccc(OCc4cc(=O)n5nc(CC)sc5n4)c(OC)c3)C(=O)N=C2S1,nt,5,nt,6,63*,nt
O=C(c1cccn2c(=O)c3cc4ccccc4cc3nc12)N1CCN(c2ccccc2)CC1,33*,-3,13,nt,0,31

# Source: PubChem BioAssay (several laboratories)
